HPGD inh = blocks human HPGD enzyme activity; P15428; purified HPGD, NADH fluorescence kinetic, PGE2 substrate; Potency, µM, inactives show top-dose activity change, negative = inhibition, hits mostly inhibitors; 150,000 tested, 4.3% active; further: potency means the concentration at half of the fitted maximal effect
Target sequence (P15428 whole entry, looked up): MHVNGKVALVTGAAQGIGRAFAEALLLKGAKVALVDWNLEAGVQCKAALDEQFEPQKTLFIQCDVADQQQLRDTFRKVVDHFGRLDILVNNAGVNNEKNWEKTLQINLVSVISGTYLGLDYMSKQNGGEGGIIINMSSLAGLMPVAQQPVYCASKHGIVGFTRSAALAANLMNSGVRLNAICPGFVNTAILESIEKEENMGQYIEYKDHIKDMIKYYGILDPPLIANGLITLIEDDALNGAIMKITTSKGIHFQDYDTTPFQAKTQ
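20 nM HPGD preincubated 15 min at room temperature with compound in 50 mM Tris-HCl pH 8, 0.01% Tween 20. Started with 1 mM NAD+ and 30 uM prostaglandin E2; NADH fluorescence (360/450 nm) read 5 times over 30-s intervals, last minus first.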
IMPase Li cell = IMPase inhibition in cells with lithium potentiation. CHO-M1 cells, IP1 TR-FRET (IP-One), carbachol + lithium. Potency, µM (titrated, usually from 59.4 µM), inactives show top-dose activity, negative = IMPase inhibition, most hits filed as inhibitors. 210,000 tested, 0.35% active. AID 1457; active means well fitted inhibition curve with a large enough effect; inconclusive means small, poorly fitted or top-dose-only effect; inactive means no such curve, though single readings can be large or run the other way;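 further: IP1 builds up when IMPase is blocked and the TR-FRET signal falls; potency means the concentration at half of the fitted maximal effect; plate controls were basal vehicle for no effect and high inhibitor control for full effect; nearly all actives have a fitted effect of over 50% in size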
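Test compounds were applied to CHO-M1 cells previously cultured for 16–30 h at 2000 per well. A small lithium amount accompanied them; after 30 min at 37C, IP1 was quantified by TR-FRET.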
PNC assembly inh = perinucleolar compartment assembly inhibition; PC3M PTB-GFP, PNC prevalence imaging, 16 h; active compounds read low; activity change (PNC), negative = inhibition, % at 10 µM; 140,000 tested, 3.1% active;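 active means readout at or below -70, meaning at least 70% loss of cells showing the perinucleolar compartment, a nuclear body marking cancer cells; inconclusive means readout between -30 and a set limit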;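 further: plate controls were DMSO wells for no effect and camptothecin positive control wells for full effect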
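Compounds are pinned in duplicate onto adhered PC3M cells stably expressing GFP-tagged PTB and incubated 16 h at 37 C. Cells are then fixed, nuclei stained with Hoechst, and PNC-positive cells counted.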
ALDH1A1 block = ALDH1A1 (human) enzyme inhibition; P00352; Purified ALDH1A1, NADH fluorescence, propionaldehyde substrate; Potency, µM (titrated, usually from 75.3 µM), for inactives: at the top dose activity, negative = inhibition, hits mostly inhibitors; 220,000 tested, 7.3% active; AID 1030;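 further: potency means the concentration at half of the fitted maximal effect; plate controls were no enzyme wells and a reference inhibitor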
Target sequence (P00352 whole entry, looked up): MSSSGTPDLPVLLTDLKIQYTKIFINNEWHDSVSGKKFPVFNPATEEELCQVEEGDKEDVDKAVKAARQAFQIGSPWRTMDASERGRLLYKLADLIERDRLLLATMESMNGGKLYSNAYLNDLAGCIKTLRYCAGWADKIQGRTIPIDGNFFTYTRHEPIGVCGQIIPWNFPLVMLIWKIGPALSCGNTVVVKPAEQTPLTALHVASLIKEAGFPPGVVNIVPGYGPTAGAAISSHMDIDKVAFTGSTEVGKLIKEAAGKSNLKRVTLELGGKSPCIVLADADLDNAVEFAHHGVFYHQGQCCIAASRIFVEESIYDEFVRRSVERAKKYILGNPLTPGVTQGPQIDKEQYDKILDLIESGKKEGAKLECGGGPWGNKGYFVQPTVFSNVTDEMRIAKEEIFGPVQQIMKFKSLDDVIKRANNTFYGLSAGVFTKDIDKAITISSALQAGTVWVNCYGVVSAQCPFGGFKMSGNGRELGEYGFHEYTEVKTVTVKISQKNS
IMPase inh = IMPase inhibition in cells; P97697; CHO-M1 cells, IP1 accumulation, HTRF TR-FRET ratio; inhibition (IP1 accumulation), % at 46.1 µM; 120,000 tested, under 10 active; AID 901; active means well fitted curve in the direction sought with a large enough effect in the signal ratio, not every such curve was filed as active; inconclusive means small, poorly fitted or top-dose-only effect, or a change in a side signal; inactive means no such curve, though single readings can be large or run the other way; the % refers to the signal ratio;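 further: cells stimulated with carbachol in lithium chloride buffer; plate controls were DMSO basal wells for no effect and reference inhibitor wells for full effect; higher means more IMPase inhibition seen as more IP1 and lower FRET ratio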
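CHO-M1 cells (CHO stably expressing M1 receptor), compound up to 46 uM final, stimulated with carbachol (50 uM as added) in buffer with 50mM LiCl, pH 7.4, 30 min at 37C. Cytosolic IP1 read by TR-FRET; AC50 from Hill fits.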
Active calls of the source: *; ? = inconclusive; nt = no result shown; [ ] = another dose, or the depositor's remark. A selection: hits, their analogues and other compounds. The true share with any hit is near 11%. Unless noted, the call rests on the fitted dose curve; in most records, active means well fitted inhibition curve with a large enough effect (not every such curve was filed as active); inconclusive means small, poorly fitted or top-dose-only effect, or another doubt; inactive means no such curve, though single readings can be large or run the other way. Unless noted, on the % scale 0 is the no-effect control and ±100 the full control effect.

SMILES | HPGD inh | IMPase Li cell | PNC assembly inh | ALDH1A1 block | IMPase inh
CN(C)C(=O)c1ccc(-c2nc(NCc3cccnc3)c3ccccc3n2)cc1 | 15.8µM* | -1.3% | nt | -0.5% | nt
O=C(N/N=C(\c1ccccc1)c1cccnc1)C(O)(c1ccccc1)c1ccccc1 | -7.2% | 12.9%[38.3 µM] | -91.9* | ? | 0.2
CCCc1cc(OC)c2c(c1)OCO2 | -20.1% | 6.7% | nt | ? | nt
Cc1nc2sccn2c1-c1csc(NCc2ccccc2)n1 | -21.0% | 32.9%[38.3 µM] | -2.7 | 11.2µM* | 12.3
Cn1cccc1C(=O)OCC(=O)NC(=O)NC1CCCCC1 | nt | 4.0% | nt | -8.7% | nt
S=C(Nc1ccc2c(c1)OCO2)NC1CCN(Cc2ccccc2)CC1 | -1.7% | -6.0%[38.3 µM] | ? | 12.6µM* | 5.8
CC1CCN(c2ccc([N+](=O)[O-])cc2C(=O)O)CC1 | -1.8% | -4.2% | 26.4 | 6.9% | -4.0
Cn1c(=O)n(C)c2cc(NC(=O)CCl)ccc21 | -12.8% | 8.0%[38.3 µM] | ? | 0.708µM* | -0.3
CC1(C)N=C(N)N=C(N)N1CCCCc1ccccc1 | 3.2% | 7.5% | nt | -8.6%[13.5 µM] | nt
CC(=O)N1[C@H](Cc2ccccc2)C=C[C@]1(C)C(=O)O | -13.2% | -7.1% | nt | 28.2µM* | nt
COC(=O)CN1C(c2ccccc2)=Nc2ccc(Cl)cc2C1c1ccccc1 (configuration not stated) | -8.3% | 17.1%[38.3 µM] | -16.9 | 6.4% | 12.1
COc1cc2c(C(=O)NCc3ccc4c(c3)OCO4)cn(CC(C)C)c(=O)c2cc1OC | -2.6% | 5.1% | -112.5* | 0.141µM* | -1.7
CCn1nnc(NC(=O)c2cccnc2)n1 | 25.1µM* | -11.9%[38.3 µM] | 24.0 | -13.1% | -1.6
C[C@]12C=CC(=O)C=C1CCC1C2C(=O)C[C@]2(C)C1CC[C@]2(O)C(=O)CO (some centres not stated) | -11.7% | 8.1% | nt | -2.9% | nt
CC(C(=O)O)N1C(=O)/C(=C/C=C/c2ccco2)SC1=S (configuration not stated) | 15.8µM* | -3.5%[38.3 µM] | -29.2 | -16.1% | -10.3
Nc1ccc2nc(-c3ccccc3)sc2c1 | ? | 11.2µM* | ? | ? | ?
CO[C@@H]1/C=C\CC(=O)N2CCC[C@@H]2C(=O)OC[C@@H](C)C(=O)OC[C@H]1C | nt | nt | nt | 13.1%[13.5 µM] | nt
O=Cc1cn(CC(O)CN2CCCCC2)c2ccccc12 (configuration not stated) | nt | -8.0% | nt | -4.0% | nt
O=C(O)CN=C1NC2(CCCCC2)Cc2ccccc21 | -12.5% | 2.4% | -100.0* | 7.9% | 4.2
COc1ccccc1NC(=S)NC(C)=O | nt | 8.1% | nt | 8.9% | nt
CC(C)CNC(=S)NNC(=O)c1csc2c1CCC(C)C2 (configuration not stated) | -0.7% | 23.6%[38.3 µM] | ? | -5.5% | 0.9
C/C(=N/NC(=O)c1cc(O)c(O)c(O)c1)c1ccc([N+](=O)[O-])cc1 | nt | 22.3% | nt | 25.1µM* | nt
CCn1c(SCC(=O)N2CCCCC2)nc(O)cc1=O | 0.282µM* | -1.9%[38.3 µM] | 35.3 | 0.8% | -0.7
CC1=NN(c2ccc(F)cc2)C(=O)C1C(c1cccc(O)c1)c1c(C)[nH]n(-c2ccc(F)cc2)c1=O (configuration not stated) | 17.8µM* | -25.0%[38.3 µM] | 3.6 | 8.91µM* | 8.4
CCCOc1ccc(Br)cc1/C=N/O | 10µM* | 5.8%[38.3 µM] | -16.6 | -2.2% | 7.4
SMILES | HPGD inh | IMPase Li cell | PNC assembly inh | ALDH1A1 block | IMPase inh
CCOc1ccc(CN2CCN(S(=O)(=O)c3ccc(Cl)cc3)CC2)cc1 | nt | nt | nt | nt | -3.8
COc1cccc(/C=C2\SC(=S)NC2=O)c1OS(=O)(=O)c1ccc(NC(C)=O)cc1 | 25.1µM* | -4.1% | 39.0 | ? | nt
C[C@@H]1CC[C@H]2[C@H](C)C3[C@H](C[C@H]4[C@@H]5CC=C6C[C@@H](O)CC[C@@]6(C)[C@@H]5C[C@@H](O)[C@]34C)N2C1 (some centres not stated) | -2.2% | 13.9% | nt | 8.0%[13.5 µM] | nt
O=C1CCC(=O)N1CNc1cccnc1 | -2.6% | 6.4%[38.3 µM] | 6.2 | 12.1% | 1.6
CCN(CC#CCC1(O)c2ccccc2-c2ccccc21)CCO | -10.8% | 8.1%[38.3 µM] | 37.1 | -4.6% | -0.7
CCOC(=O)C1(CCOc2ccccc2)CCN(Cc2cc(OC)c3c(c2)OCO3)CC1 | nt | 18.1% | nt | -10.0% | nt
C=CCOC(=O)N[C@H](c1cccc(C(F)(F)F)c1)C(C(C)=O)C(C)=O | -18.5% | 15.7% | nt | 10.3% | nt
CCCNS(=O)(=O)c1ccc(CCC(=O)Nc2ccc3c(c2)OCO3)cc1 | 2.1% | -10.2%[38.3 µM] | 6.3 | ? | 1.5
CCCC(=O)NCc1ccc2c(c1)cc(C)n2C | 7.94µM* | -12.6%[38.3 µM] | 46.9 | -4.7% | 0.9
Cc1cc(C)nc(SCC(=O)Nc2ccc(N3CCOCC3)c(Cl)c2)n1 | -6.6% | 31.5%[38.3 µM] | 13.4 | 22.4µM* | 14.1
CC1=CC(=O)CC(C)(C)[C@]1(O)/C=C\C(C)=C\C(=O)O | -3.7% | 9.8% | nt | 6.1%[13.5 µM] | nt
N#Cc1ccc(CSc2nnc(Cc3cccs3)n2Cc2ccco2)cc1 | -20.1% | 35.1%[38.3 µM] | 23.1 | 11.2µM* | 16.5
N#CCCN1CCN(C2=NC(=O)C(=C3CCCCC3)S2)CC1 | ? | -18.7%[38.3 µM] | 18.9 | 1.26µM* | -4.1
CCOC(=O)C1OC1C(=O)NC(CC(C)C)C(=O)NCCC(C)C (configuration not stated) | nt | 6.5% | nt | 0.6% | nt
CCc1cc(C(=O)COc2ccccc2F)c(O)cc1O | 31.6µM* | 41.2%[38.3 µM] | 37.0 | ? | 1.3
CC(C)c1ccc(C2Sc3ccccc3NC3=C2C(=O)c2ccccc23)cc1 (configuration not stated) | nt | nt | nt | nt | 1.3
CCCOc1ccc(C(=O)CCN2CCN(C(=O)OCC)CC2)cc1 | nt | 4.9% | nt | 0.708µM* | nt
COc1ccc(/C=C/C2=CC(C)(C)NC(=S)N2)cc1OC | nt | 2.6% | nt | 7.94µM* | nt
C#CCCCCCCCCCCCC(=O)CC(O)COC(C)=O (configuration not stated) | -8.9% | -1.2% | nt | 8.9% | nt
CCOC(=O)N1CCC(n2c(SCC(=O)NCc3ccccc3)nc3ccccc3c2=O)CC1 | 3.1% | 10.9%[38.3 µM] | 15.4 | -8.8% | 8.4
CC(C)(C)c1ccccc1NC(=S)NC1CCCCC1 | nt | 8.8% | nt | -1.4% | nt
COC(=O)[C@H]1C[C@@H]2CC[C@@H](O)C[C@@H]2N1Cc1c(F)cccc1Cl | -2.2% | -4.4% | nt | -1.1% | nt
COc1ccc(-c2nc3cc(NC(=O)Cc4ccc(Cl)cc4)ccc3o2)cc1OC | nt | nt | nt | nt | -12.1
Cc1cc2cc(CNC(=O)Nc3cccc(Cl)c3)ccc2n1C | -13.1% | 3.8%[38.3 µM] | -26.4 | 22.4µM* | -22.8
CCN(CC)C(=O)C1=C(C)NC(=S)NC1c1cccs1 (configuration not stated) | nt | 4.9% | nt | ? | nt
O=C(O)CCCC(=O)Nc1ccc(Cl)cc1 | nt | 2.6% | nt | 28.2µM* | nt
COc1ccccc1-c1cc(-c2cc(Cl)ccc2O)n[nH]1 | -19.3% | -17.5%[38.3 µM] | -21.8 | ? | -1.8

Assay outcomes as filed in PubChem.
